According to PubChem BioAssay (NCI):
Values joined by “and” are separate entries in the source; they are usually repeats but may differ in a detail not shown here. Equal entries are not always repeated. This is part of a sample that, as a whole, favours compounds with a hit. Of some 79,000 tested, about 15% had one in any assay. A number with no mark means an inactive call. Active and inactive are the calls of the source. Rule as the data show it: active = growth inhibition above about 70%; inactive = the rest.

Assays:
[1] = NCI Yeast Anticancer Drug Screen. Data for the rad50 strain (AID 155);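 also: 0% = growth of vehicle-only cultures of the same strain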; details: S. cerevisiae rad50 strain growth inhibition, hits give high values
Procedure, shortened: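 Genetically altered yeast (DNA repair pathway); compound treatment; growth inhibition vs vehicle ctrl.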

[2] = NCI Yeast Anticancer Drug Screen. Data for the mec2-1 strain (AID 157); details: S. cerevisiae mec2-1 strain, hits give high values
Procedure, shortened: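 Test agents were screened against the mec2-1 yeast strain, with defined DNA repair or cell cycle alteration. Growth was scored as inhibition against vehicle-only controls.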

[3] = NCI Yeast Anticancer Drug Screen. Data for the sgs1 mgt1 strain (AID 161);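 also: 0% = growth of cultures given vehicle only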; details: S. cerevisiae sgs1 mgt1 strain, hits give high values
Procedure, shortened: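 Test agents were incubated with a DNA-repair-mutant yeast strain. Growth was then read and compared against vehicle-treated controls.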

[4] = NCI Yeast Anticancer Drug Screen. Data for the cln2 rad14 strain (AID 165);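 also: 0% = growth equal to vehicle treated cultures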; details: S. cerevisiae cln2 rad14 strain, hits give high values
Procedure, shortened: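 Growth of compound-exposed yeast (cln2 rad14 genotype) measured and expressed as inhibition relative to vehicle.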

[5] = NCI Yeast Anticancer Drug Screen. Data for the bub3 strain (AID 167); details: S. cerevisiae bub3 mutant strain, hits give high values
Procedure, shortened: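 Yeast carrying a defined mutation is treated with each compound, and growth is compared with that of vehicle-exposed cells to give inhibition.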

[6] = NCI Yeast Anticancer Drug Screen. Data for the mlh1 rad18 strain (AID 175); details: S. cerevisiae mlh1 rad18 strain growth inhibition, hits give high values
Procedure, shortened: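 In this whole-cell yeast screen, a strain with altered DNA damage repair is challenged with compound, and its growth is measured against matched vehicle-treated controls.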

[7] = at 5.0 µM (retest, dose inferred, filed as 0.5)
[8] = at 50.0 µM (retest, dose inferred, filed as 5.0)

Row | SMILES | growth inhibition ([1]; at 50.0 µM) | growth inhibition ([2]; at 50.0 µM) | growth inhibition ([3]; at 50.0 µM) | growth inhibition ([4]; at 50.0 µM) | growth inhibition ([5]; at 50.0 µM) | growth inhibition ([6]; at 50.0 µM) | growth inhibition [1, 7] | growth inhibition [1, 8] | growth inhibition [2, 7] | growth inhibition [2, 8] | growth inhibition [4, 7] | growth inhibition [4, 8] | growth inhibition [5, 7] | growth inhibition [5, 8] | growth inhibition [6, 7] | growth inhibition [6, 8] | growth inhibition [3, 7] [%] | growth inhibition [3, 8]
1 | O=CC(O)C(O)C(O)C(O)C(O)CO (centres undefined) | -13.5% and 36% and -23.8% | -1.55% and -10.8% and -7.35% | -8.85% and -1.5% and -6.45% | -56.4% and -44.2% and -19.8% | 7.5% and 25.1% and -0.4% | -12.4% and 19.2% and 4.25% | – | – | – | – | – | – | – | – | – | – | – | –
2 | CC(C)=CC1C(COC(=O)CCl)C1(C)C (centres undefined) | 1.85% | 44.8% | – | -29.4% | 36.1% | -23.6% | -6% | 8% | 3% | 0% | 0% | -11% | 2% | -5% | -2% | 5% | – | –
3 | CCNC(=S)NC1CCCCCCCCCCC1 | – | 75.3% (active) | 87.2% (active) | 20.8% | 82.9% (active) | 69.2% | – | – | 99% (active) | 99% (active) | 51% | 59% | 40% | 81% (active) | 100% (active) | 100% (active) | 26 | 88% (active)
4 | Cc1ccnc(N)c1 | -10.2% and -13.3% and 9.05% | -3.4% and -17.8% and 11.4% | 2.2% and -19.4% and -6.3% | -34.4% and -28.6% and -33.6% | 0.95% and 7.15% and -8.9% | 1.35% and 16.1% and 1.85% | – | – | – | – | – | – | – | – | – | – | – | –
5 | O=c1c(-c2ccccc2)c1-c1ccccc1 | 98.7% (active) | 99.3% (active) | – | 97.6% (active) | 99.2% (active) | 99% (active) | 7% | 92% (active) | 4% | 95% (active) | -2% | 96% (active) | 5% | 91% (active) | 1% | 96% (active) | – | –
6 | O=C(c1ccccc1)c1ccc2cccc(O)c2n1 | 88.8% (active) | 91.5% (active) | – | 88.8% (active) | 91.7% (active) | 89.4% (active) | 19% | 63% | -18% | 31% | 5% | 34% | -21% | 77% (active) | -19% | 77% (active) | – | –
7 | CC1(C)c2ccccc2-c2nc3ccccc3cc2C1Br (centres undefined) | – | 46.7% | 73.7% (active) | 44.3% | 95% (active) | 70.5% (active) | – | – | -4% | 26% | -22% | 4% | 2% | 59% | -1% | 27% | -4 | 23%
8 | COc1ccc2nc(NC(=O)Nc3c(Cl)cccc3Cl)sc2c1 | 98.4% (active) | 99.3% (active) | 99% (active) | 97.6% (active) | – | 98.3% (active) | 13% | 99% (active) | -3% | 99% (active) | 15% | 98% (active) | – | – | 30% | 98% (active) | 20 | 99% (active)
9 | N#C/C(=C\c1ccc(Cl)cc1Cl)C(N)=S | – | 95.2% (active) | 98.5% (active) | 86.8% (active) | 89.1% (active) | 95.7% (active) | – | – | -4% | 88% (active) | -12% | 82% (active) | -9% | 79% (active) | -11% | 93% (active) | -2 | 93% (active)
10 | CC1C2CCC3C4CC=C5CC(N(C)C)CCC5(C)C4CCC32CN1C (centres undefined) | -9.65% and 13.9% and -0.1% | -3.8% and 1% and -6.15% | -8% and 7.6% and -3.15% | 7.25% and 0.15% and 30.5% | -6.35% and 18.9% and 33.6% | 9.35% and 23.6% and -7.35% | – | – | – | – | – | – | – | – | – | – | – | –
11 | Cc1ccc(N2CC3CC4(C)C=CC3(C2)O4)cc1 (centres undefined) | – | 49.7% | 79.8% (active) | -6.65% | 89.5% (active) | 50.8% | – | – | -9% | 1% | -22% | 10% | 13% | -3% | 30% | -1% | 10 | 22%
12 | O=[N+]([O-])c1ccc(/C=C/[n+]2ccc3ccccc3c2)o1 | 98.8% (active) | 98.8% (active) | – | 96.2% (active) | 99.2% (active) | 99% (active) | 29% | 93% (active) | 24% | 91% (active) | -6% | 95% (active) | 10% | 97% (active) | 52% | 97% (active) | – | –
13 | [Cl][Co][Cl].[NH-]CC[N-]CC[N-]CC[NH-] | 29.6% and -6.2% and 5.8% | 16.8% and -10.4% and 22.6% | 13.9% and 16.4% and 32.5% | 28.4% and 16.1% and 18.5% | 14.1% and 19.4% and 25.4% | 6.35% and 12.3% and 47% | – | – | – | – | – | – | – | – | – | – | – | –
14 | CN1C(=O)OC(C)(c2ccccc2)C1=O (centres undefined) | -14.7% | -1.1% | – | 78% (active) | -11.8% | -2.55% | -3% | 4% | -2% | -3% | 2% | -1% | 2% | -7% | 0% | 8% | – | –
15 | CC(C)C1=CC[C@H]2C(=C1)CC[C@@H]1[C@]2(C)CCC[C@@]1(C)C(=O)O | – | 84.5% (active) | 74.8% (active) | 87% (active) | 78.2% (active) | 77.1% (active) | – | – | 15% | 91% (active) | -9% | 92% (active) | -6% | 89% (active) | 7% | 90% (active) | 9 | 91% (active)
16 | NNc1cc(Cl)ccc1Cl | 90.7% (active) | 91.8% (active) | 94% (active) | 91.8% (active) | – | 90.7% (active) | 73% (active) | 93% (active) | 91% (active) | 99% (active) | 80% (active) | 98% (active) | – | – | 55% | 100% (active) | 57 | 98% (active)
17 | S=c1ncc2c([nH]1)C1c3ccccc3C2c2ccccc21 | 86% (active) | 92% (active) | – | 88% (active) | 92.4% (active) | 90.5% (active) | -9% | 98% (active) | -6% | 98% (active) | 27% | 99% (active) | 16% | 98% (active) | -1% | 98% (active) | – | –
18 | CN(C)c1ccc(/C=N/c2nc(-c3ccccc3)cs2)cc1 | – | 98.4% (active) | 98% (active) | 97.2% (active) | 93.2% (active) | 97.8% (active) | – | – | 7% | 96% (active) | 2% | 89% (active) | 1% | 93% (active) | 23% | 95% (active) | 5 | 92% (active)
19 | COc1ccc(Cc2nc3ccc(Cl)cc3[nH]2)cc1 | 77% (active) | 76.4% (active) | – | 66% | 84.3% (active) | 86.9% (active) | 4% | 42% | -4% | 59% | -6% | 14% | 1% | 44% | 23% | 74% (active) | – | –
20 | Clc1ccc(COC(CN2CCOCC2)c2ccccc2)c(Cl)c1 (centres undefined) | 94.8% (active) | 96.2% (active) | – | 98.2% (active) | 94.9% (active) | 97.6% (active) | 2% | 89% (active) | 8% | 92% (active) | 11% | 83% (active) | 23% | 95% (active) | 11% | 87% (active) | – | –
21 | Nc1ccccc1SC(C[N+](=O)[O-])c1ccc2c(c1)OCO2 (centres undefined) | 98.8% (active) | 99% (active) | – | 97% (active) | 98.5% (active) | 99% (active) | 82% (active) | 99% (active) | 72% (active) | 100% (active) | 45% | 99% (active) | 80% (active) | 100% (active) | 65% | 99% (active) | – | –
22 | Cc1cc(Br)cc(C)c1NC(=O)C(=O)C(C(=O)c1ccc2ccccc2c1)C1OC(=O)c2ccccc21 (centres undefined) | 12.5% | 14.3% | – | 70% (active) | 31.5% | 31.8% | 4% | 38% | 4% | 19% | 1% | -14% | 5% | 23% | 4% | 19% | – | –
